Holding throughout (set-up): scale not given: direction of the effect not stated beside the values
Experiment [1] has as its target Protein translocase subunit SecA (Escherichia coli (strain K12)) (UniProt P10408). The experiment can be described thus: Assay to Identify E. coli SecA ATPase Inhibitors. The experiment is classed as functional. Particulars: 30 µM.
Experiment [2] addresses T1, Ubiquitin-activating enzyme e1, putative (Leishmania donovani (strain BPK282A1)) (UniProt E9BSI1).
T1 sequence (whole entry): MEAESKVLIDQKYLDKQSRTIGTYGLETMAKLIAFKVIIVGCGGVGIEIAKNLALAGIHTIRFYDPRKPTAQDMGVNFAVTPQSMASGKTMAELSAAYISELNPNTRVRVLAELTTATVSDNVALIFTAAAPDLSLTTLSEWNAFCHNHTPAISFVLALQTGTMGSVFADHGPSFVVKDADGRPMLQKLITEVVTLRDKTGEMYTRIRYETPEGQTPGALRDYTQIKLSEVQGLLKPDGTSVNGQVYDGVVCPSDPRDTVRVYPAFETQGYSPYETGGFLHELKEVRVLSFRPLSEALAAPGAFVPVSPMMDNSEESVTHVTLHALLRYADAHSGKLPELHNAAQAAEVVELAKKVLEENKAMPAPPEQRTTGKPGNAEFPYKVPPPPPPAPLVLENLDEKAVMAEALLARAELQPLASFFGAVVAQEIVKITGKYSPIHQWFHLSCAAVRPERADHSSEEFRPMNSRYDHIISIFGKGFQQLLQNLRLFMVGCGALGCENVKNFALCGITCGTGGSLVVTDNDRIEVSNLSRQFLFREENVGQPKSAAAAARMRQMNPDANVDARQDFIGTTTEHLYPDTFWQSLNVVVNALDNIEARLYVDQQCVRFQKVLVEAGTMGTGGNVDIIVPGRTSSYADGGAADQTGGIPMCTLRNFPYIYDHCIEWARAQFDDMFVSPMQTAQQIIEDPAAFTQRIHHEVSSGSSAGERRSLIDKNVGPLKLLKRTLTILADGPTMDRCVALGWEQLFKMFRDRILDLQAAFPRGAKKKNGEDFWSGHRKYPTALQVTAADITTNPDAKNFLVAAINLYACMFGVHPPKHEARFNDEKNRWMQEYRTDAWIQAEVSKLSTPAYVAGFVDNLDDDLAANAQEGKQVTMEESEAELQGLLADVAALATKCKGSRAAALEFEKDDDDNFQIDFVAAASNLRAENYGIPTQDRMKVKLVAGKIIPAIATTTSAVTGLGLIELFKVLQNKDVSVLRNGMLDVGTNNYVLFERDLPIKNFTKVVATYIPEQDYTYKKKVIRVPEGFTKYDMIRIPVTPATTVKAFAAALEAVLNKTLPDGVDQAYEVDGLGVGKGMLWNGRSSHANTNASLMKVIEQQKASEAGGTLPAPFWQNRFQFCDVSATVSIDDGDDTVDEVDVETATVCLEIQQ
The experiment can be described thus: Leishmania donovani Ubiquitin Activating Enzyme (LdE1). Type of experiment: functional. Particulars: 30 µM.

The target in experiment [3] is AMP-activated protein kinase, AMPK (Homo sapiens) (UniProt P54646+O43741+P54619+Q9UGJ0+Q9Y478+Q13131+Q9UGI9). The experiment can be described thus: AMP-dependent Kinase enzyme assay. An in vitro enzyme assay that detects ADP turnover that is directly proportional to AMPK activity. This uses naive AMPK that is activated during the assay with MK-8722. The experiment is classed as functional. The conditions noted are these: 30 µM.

For experiment [4], the target named is Sialic acid-binding Ig-like lectin 9 (Homo sapiens) (UniProt Q9Y336). The experiment in a line: Hs-Siglec9 ALPHAscreen SOP 20170721. Particulars: 10 µM. In general terms: In Alpha technology, singlet oxygen from a donor bead excites a nearby acceptor bead.
Sequence of Sialic acid-binding Ig-like lectin 9 (Homo sapiens) (Q9Y336 whole entry): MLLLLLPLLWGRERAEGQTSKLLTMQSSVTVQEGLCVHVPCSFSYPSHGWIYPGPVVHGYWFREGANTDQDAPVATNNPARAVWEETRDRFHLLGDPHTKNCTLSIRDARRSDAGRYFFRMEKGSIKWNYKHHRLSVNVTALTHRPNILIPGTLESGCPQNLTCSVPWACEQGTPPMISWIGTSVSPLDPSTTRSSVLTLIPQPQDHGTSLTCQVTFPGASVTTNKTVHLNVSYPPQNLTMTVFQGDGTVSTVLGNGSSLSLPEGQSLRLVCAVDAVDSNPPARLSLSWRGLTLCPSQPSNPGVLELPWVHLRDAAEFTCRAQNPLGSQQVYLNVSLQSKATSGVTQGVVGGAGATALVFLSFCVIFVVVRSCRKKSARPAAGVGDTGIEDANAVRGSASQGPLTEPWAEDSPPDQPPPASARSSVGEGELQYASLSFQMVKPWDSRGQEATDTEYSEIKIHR
The test system of a further experiment is Trypanosoma cruzi. The experiment in a line: Trypanosoma cruzi phosphomannomutase and mannose-1-phosphate guanylyltransferase assay. Type of experiment: functional. Particulars: 10 µM.
Experiment [5] concerns the target T2, Arginase-2, mitochondrial (Homo sapiens) (UniProt P78540).
T2 sequence (whole entry): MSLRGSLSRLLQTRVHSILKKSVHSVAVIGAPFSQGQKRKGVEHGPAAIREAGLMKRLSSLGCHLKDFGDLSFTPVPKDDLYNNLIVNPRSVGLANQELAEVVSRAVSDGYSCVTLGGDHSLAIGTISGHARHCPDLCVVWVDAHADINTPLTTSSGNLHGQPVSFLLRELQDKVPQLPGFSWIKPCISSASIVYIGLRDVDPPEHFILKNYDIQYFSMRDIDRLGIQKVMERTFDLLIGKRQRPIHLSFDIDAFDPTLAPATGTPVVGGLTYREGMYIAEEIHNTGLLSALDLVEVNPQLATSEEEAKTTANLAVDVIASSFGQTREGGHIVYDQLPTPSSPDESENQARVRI
The experiment can be described thus: in vitro enzyme assay to detect the production of urea directly proportional to the activity of Arginase II. Note: in the data most compounds retested in dose-response had high values. Particulars: 33.3 µM. Type of experiment: functional.

Experiment [6] concerns the target T3, Proteasome subunit beta (Trypanosoma cruzi) (UniProt O96673).
T3 sequence (whole entry): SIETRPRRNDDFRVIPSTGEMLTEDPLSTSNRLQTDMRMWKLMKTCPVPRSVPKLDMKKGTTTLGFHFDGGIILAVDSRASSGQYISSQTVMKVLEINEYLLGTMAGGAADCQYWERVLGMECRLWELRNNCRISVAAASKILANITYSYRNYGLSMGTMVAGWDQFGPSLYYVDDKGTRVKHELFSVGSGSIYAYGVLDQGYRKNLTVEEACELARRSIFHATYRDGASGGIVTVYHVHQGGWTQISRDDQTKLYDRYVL
The experiment can be described thus: Trypanosoma cruzi proteasome chymotrypsin-like activity (TcProtChymo) assay. Note: in the data most compounds retested in dose-response had high values. The experiment is classed as functional. Particulars: 9.37 µM.

The species named for the next experiment is Homo sapiens. The experiment can be described thus: To identify inhibition of the IFN signalling (Jak-Stat) pathway via expression of an eGFP reporter gene under the control of an IFN-stimulated response element (ISRE) containing MxA promoter. The experiment is classed as functional. Particulars: 30 µM. On the technique in general: A reporter such as luciferase makes a cellular process visible.

Experiment [7] deals with T4, Tyrosyl-tRNA synthetase, putative (Trypanosoma cruzi (strain CL Brener)) (UniProt Q4DSP6).
T4 sequence (whole entry): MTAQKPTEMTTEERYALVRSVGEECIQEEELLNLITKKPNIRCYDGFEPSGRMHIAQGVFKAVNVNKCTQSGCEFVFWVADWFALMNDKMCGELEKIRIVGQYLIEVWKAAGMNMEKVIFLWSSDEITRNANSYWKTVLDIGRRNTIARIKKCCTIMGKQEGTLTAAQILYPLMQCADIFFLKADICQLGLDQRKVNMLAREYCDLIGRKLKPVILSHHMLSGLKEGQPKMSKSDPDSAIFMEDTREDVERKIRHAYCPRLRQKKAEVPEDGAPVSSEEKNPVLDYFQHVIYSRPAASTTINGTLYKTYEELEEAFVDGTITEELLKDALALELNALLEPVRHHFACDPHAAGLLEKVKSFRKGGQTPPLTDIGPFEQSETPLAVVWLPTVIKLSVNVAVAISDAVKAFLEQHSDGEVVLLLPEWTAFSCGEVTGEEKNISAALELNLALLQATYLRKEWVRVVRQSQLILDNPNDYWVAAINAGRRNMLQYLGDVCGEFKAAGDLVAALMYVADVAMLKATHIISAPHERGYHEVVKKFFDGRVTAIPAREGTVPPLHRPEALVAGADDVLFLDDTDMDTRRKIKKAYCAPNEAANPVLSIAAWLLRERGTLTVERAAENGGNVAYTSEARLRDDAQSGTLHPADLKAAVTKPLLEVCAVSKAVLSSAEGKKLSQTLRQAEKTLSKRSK
The experiment can be described thus: Trypanosoma cruzi tyrosyl tRNA synthetase (TcYRS) _High Tyrosine SOP. Note: in the data most compounds retested in dose-response had high values. The conditions noted are these: 30 µM. The experiment is classed as functional.

The target in experiment [8] is T4, Tyrosyl-tRNA synthetase, putative (Trypanosoma cruzi (strain CL Brener)). The experiment can be described thus: Trypanosoma cruzi tyrosyl tRNA synthetase (TcYRS) SOP. The experiment is classed as functional. Particulars: 30 µM.
Experiment [9] deals with Chromo domain-containing protein 1 (Saccharomyces cerevisiae (strain ATCC 204508 / S288c) (Baker's yeast)) (UniProt P32657). The experiment in a line: ScCHD-1 Enzyme Inhibition Assay. Note: in the data most compounds retested in dose-response had high values. Type of experiment: functional. The conditions noted are these: 30 µM.
Sequence of Chromo domain-containing protein 1 (Saccharomyces cerevisiae (strain ATCC 204508 / S288c) (Baker's yeast)) (P32657 whole entry, the tested form may be a part): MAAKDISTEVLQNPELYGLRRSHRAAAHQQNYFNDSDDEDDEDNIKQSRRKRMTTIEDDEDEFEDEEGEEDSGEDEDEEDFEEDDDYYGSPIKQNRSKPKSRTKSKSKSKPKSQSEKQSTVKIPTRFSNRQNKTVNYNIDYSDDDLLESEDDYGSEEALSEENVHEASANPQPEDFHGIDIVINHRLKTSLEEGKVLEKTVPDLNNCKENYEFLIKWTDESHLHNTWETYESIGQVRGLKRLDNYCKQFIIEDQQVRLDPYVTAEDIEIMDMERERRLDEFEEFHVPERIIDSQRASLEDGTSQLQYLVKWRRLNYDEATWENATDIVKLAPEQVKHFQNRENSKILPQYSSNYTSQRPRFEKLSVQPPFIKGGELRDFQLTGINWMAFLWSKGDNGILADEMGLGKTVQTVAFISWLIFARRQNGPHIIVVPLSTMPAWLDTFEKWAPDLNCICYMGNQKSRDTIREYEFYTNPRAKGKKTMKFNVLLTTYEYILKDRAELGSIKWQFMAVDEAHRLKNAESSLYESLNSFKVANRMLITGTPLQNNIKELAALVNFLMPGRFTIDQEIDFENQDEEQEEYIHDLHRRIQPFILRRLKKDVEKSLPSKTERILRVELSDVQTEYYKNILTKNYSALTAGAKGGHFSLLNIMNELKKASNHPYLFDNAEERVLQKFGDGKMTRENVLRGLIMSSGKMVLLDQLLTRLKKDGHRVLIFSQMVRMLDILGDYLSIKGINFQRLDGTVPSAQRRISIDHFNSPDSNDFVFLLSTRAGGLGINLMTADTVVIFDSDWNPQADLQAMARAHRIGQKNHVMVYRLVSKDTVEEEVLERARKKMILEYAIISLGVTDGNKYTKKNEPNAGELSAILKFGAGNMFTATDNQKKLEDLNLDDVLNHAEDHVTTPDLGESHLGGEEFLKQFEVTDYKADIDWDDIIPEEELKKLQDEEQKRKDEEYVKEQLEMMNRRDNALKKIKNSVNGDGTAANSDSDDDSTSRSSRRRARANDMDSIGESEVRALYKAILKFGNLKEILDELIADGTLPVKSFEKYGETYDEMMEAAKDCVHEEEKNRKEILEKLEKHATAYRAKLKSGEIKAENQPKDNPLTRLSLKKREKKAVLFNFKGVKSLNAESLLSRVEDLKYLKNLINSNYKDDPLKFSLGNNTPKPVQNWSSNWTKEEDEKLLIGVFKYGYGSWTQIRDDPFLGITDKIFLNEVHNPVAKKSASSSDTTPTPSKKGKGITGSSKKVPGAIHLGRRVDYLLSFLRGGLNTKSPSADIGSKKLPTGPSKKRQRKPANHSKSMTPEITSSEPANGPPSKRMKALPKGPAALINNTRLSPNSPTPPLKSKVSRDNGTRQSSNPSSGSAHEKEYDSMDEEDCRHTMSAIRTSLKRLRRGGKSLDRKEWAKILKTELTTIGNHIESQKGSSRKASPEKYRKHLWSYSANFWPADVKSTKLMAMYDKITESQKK

For some of these results: Potency and affinity values are given separately.

Sequence of Protein translocase subunit SecA (Escherichia coli (strain K12)) (P10408 whole entry): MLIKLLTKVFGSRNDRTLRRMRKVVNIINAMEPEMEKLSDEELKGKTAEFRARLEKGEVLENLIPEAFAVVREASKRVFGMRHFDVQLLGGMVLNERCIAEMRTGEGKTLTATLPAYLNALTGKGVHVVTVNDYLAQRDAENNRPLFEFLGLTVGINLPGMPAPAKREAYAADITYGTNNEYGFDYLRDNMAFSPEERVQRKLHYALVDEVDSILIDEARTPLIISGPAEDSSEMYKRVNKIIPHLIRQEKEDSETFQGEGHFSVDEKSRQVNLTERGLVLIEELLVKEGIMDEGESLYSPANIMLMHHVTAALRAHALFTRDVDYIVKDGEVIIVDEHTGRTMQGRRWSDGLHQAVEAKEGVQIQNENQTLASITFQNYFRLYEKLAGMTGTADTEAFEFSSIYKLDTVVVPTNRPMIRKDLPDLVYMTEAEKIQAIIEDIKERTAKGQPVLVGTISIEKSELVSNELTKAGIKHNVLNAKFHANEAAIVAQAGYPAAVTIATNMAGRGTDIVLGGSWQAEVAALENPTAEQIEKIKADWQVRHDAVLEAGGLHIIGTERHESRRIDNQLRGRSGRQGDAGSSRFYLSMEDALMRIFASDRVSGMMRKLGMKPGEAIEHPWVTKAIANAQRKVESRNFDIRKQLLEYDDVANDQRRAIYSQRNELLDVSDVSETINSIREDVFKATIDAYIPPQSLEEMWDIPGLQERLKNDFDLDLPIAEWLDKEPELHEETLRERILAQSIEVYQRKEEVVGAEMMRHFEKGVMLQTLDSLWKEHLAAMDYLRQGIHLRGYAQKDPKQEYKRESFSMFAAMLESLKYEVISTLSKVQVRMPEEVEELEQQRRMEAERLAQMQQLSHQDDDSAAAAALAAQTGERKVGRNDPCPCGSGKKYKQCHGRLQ

Turning to `Cc1noc(C)c1CNCC1CCN(CC(O)c2ccccc2)CC1` (stereo unspecified), the Percent Effect in [1] is -1.37%; in [2], 11.4%; in experiment [3], -4.26%; in experiment [4], 6.03%; in the experiment on Trypanosoma cruzi, -1.54%; in experiment [5], -1.5%. Also, the Percent Effect is 9.09% in experiment [6]; -17.5% in the experiment filed under Homo sapiens; 4.17% in [7]; 17.7% in experiment [8]; -18% in experiment [9].

As to `Cc1ncsc1C(=O)NCCn1nc2ccccn2c1=O`, the Percent Effect in experiment [1] was -2.94%; in experiment [2], 13.5%; in experiment [3], 0.246%; in experiment [4], -6.32%; in the experiment on Trypanosoma cruzi, -3.44%; in experiment [5], 2.03%. For the same compound, the Percent Effect is 2.51% in experiment [6]; 13.6% in the experiment listed under Homo sapiens; 8.91% in [7]; 15.8% in [8]; -7.12% in experiment [9].

For the compound `Cc1cn(CC(=O)NC2CCN(S(C)(=O)=O)CC2)c2ccccc12`, the Percent Effect was -4.19% in experiment [1]; 0% in experiment [2]; 0.231% in [3]; -6.08% in experiment [4]; -2.44% in the experiment on Trypanosoma cruzi; 1.74% in experiment [5]. Moreover, the Percent Effect was 3.18% in [6]; 0.23% in the experiment listed under Homo sapiens; 2.15% in experiment [7]; 8.64% in experiment [8]; -4.9% in experiment [9].

As for `Cc1cnccc1CN1C[C@@H](O)[C@H](Oc2cccc(F)c2)C1`, the Percent Effect in [1] is -3.16%; in [2], 1.35%; in experiment [3], 10%; in [4] it was 2.32%; with Trypanosoma cruzi, 3.36%; in experiment [5], 0.696%. The Percent Effect was 4.37% in experiment [6]; 16.3% in the experiment listed under Homo sapiens; 0% in experiment [7]; 1.3% in experiment [8]; -22.9% in [9].

Regarding `Cn1cc(C(=O)CC2CCCN2C(=O)c2n[nH]c3ccccc23)cn1` (stereo unspecified), the Percent Effect in [1] is -2.35%; in experiment [2] it was 1.27%; in experiment [3] it was 3.62%; in experiment [4], 0.382%; with Trypanosoma cruzi, 2.56%; in experiment [5] it was 1.94%. Moreover, the Percent Effect in experiment [6] was 7.03%; in the experiment listed under Homo sapiens, -8.13%; in experiment [7], 7.29%; in experiment [8] it was 2.53%; in experiment [9] it was -9.86%.

As for `CC(C)(C)c1ncc(C(=O)NCCS(N)(=O)=O)s1`, the Percent Effect in [1] was -6.98%; in experiment [2], 2.63%; in experiment [3], -2.41%; in experiment [4], 7.37%; with Trypanosoma cruzi, 0.654%; in experiment [5], -2.88%. Also, the Percent Effect in experiment [6] was -6.01%; in the experiment listed under Homo sapiens it was -5.3%; in [7] it was 6.4%; in experiment [8] it was 11.1%; in experiment [9], 2.8%.

With `O=C(COCC1CC1)N1CCCC(n2ccnc2)C1` (stereo unspecified), the Percent Effect in experiment [1] is -2.64%; in experiment [2], 11.4%; in [3] it was 1.59%; in experiment [4] it was -0.338%; in the experiment on Trypanosoma cruzi, -1.33%; in experiment [5] it was 2.37%. In addition, the Percent Effect in experiment [6] is 9.26%; in the experiment listed under Homo sapiens, 5.7%; in [7], 1.04%; in experiment [8], 5.06%; in experiment [9] it was -21.1%.

As for `NC(=O)c1cccc(CC2CCN(C(=O)CCCN3CCOCC3)C2)c1` (stereo unspecified), the Percent Effect in experiment [1] is -2.51%; in experiment [2], -2.74%; in experiment [3], 4.39%; in experiment [4] it was -12.6%; in the experiment on Trypanosoma cruzi it was -1.18%; in experiment [5], -2.27%. Besides, the Percent Effect was -3.02% in [6]; 6.37% in the experiment listed under Homo sapiens; 2.15% in experiment [7]; 2.5% in [8]; -1.16% in experiment [9].

On to `CC(C(=O)NCc1ccnc(Oc2ccc(F)cc2)c1)n1cncn1` (stereo unspecified), for which the Percent Effect is -3.42% in [1]; -54% in experiment [2]; -1.15% in experiment [3]; 7.66% in experiment [4]; 3.86% in the experiment with Trypanosoma cruzi; 4.29% in [5]. For the same compound, the Percent Effect in experiment [6] is 9.31%; in the experiment listed under Homo sapiens, 0.85%; in experiment [7], 4.76%; in experiment [8], 14.6%; in experiment [9] it was -1.39%.

With `CCCn1nc2c(cc1=O)CN(CCCS(N)(=O)=O)CC2`, the Percent Effect was -1.13% in [1]; 0% in experiment [2]; -142% in experiment [3]; 6.58% in experiment [4]; -3.3% in the experiment with Trypanosoma cruzi; 6.01% in [5]. In addition, the Percent Effect in experiment [6] is 12.1%; in the experiment listed under Homo sapiens, -3.47%; in [7], -1.48%; in experiment [8], -8.64%; in [9], -2.91%.

With `CC(C)(CO)NC(=O)C1CCC(=O)N(Cc2ccc(Cl)cc2)C1` (stereo unspecified), the Percent Effect in [1] was -3.58%; in experiment [2], 1.39%; in experiment [3], 10.2%; in experiment [4] it was 1.15%; in the experiment on Trypanosoma cruzi it was -1.26%; in experiment [5], -3.09%. In addition, the Percent Effect in experiment [6] is 2.81%; in the experiment listed under Homo sapiens, -9.87%; in experiment [7] it was -3.16%; in experiment [8] it was 0%; in [9] it was 0.1%.

Source of the values: ChEMBL document CHEMBL3988442, “University of Dundee, Small-Polar-MMV Screening Library” (2021).
